Experimental data: PubChem BioAssay (NCI)
This is part of a sample that, as a whole, favours compounds with a hit. Of some 83,000 tested, about 20% had one in any assay.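 How to read the values: 0–100, growth inhibition (40 = 60% inhibited); 0, no net growth; -100 to 0, cell death (-40 = 40% of starting cells died; -100 = all dead).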 Calls of active or inactive are those of the source.

These molecules were tested on OVCAR-8 ovarian (assay: NCI-60 one-dose screen, 48 h (100 = growth as untreated, 0 = no growth, -100 = all killed)). Conditions: 10 µM unless noted.
Description: Growth inhibition of the OVCAR-8 human tumor cell line is measured as a screen for anti-cancer activity. Cells are grown in 96 well plates and exposed to the test compound for 48 hours. Compounds are tested at a single concentration, which is 10^-5 M for most compounds. The reported endpoint is percent growth (GI% or GIPRCNT), where numbers from 0 - 100% represent growth inhibition, and numbers from -100% - 0 represent cell death. For example, a value of 40 represents 60% growth inhibition. A value of 0 means no net growth occurred over the course of the experiment. A value of -40 indicates 40% of cells at the beginning of the experiment died by the end of the experiment. A value of -100 means all cells are dead at the end of the experiment.
NCI-60 Human Tumor Cell Lines Screen was performed using the standard one-dose NCI protocol, which is described in more detail at https://dtp.cancer.gov/discovery_development/nci-60/default.htm.
Compounds with GIPRCNT values below 10 were considered active. Activity score was based on GIPRCNT using the following formula: […]
Score is 0 for GIPRCNT values of 100 or above, 50 for GIPRCNT values of 0, and 100 for GIPRCNT values of -100.

| Structure (SMILES) | growth |
| --- | --- |
| CC1=C(C(=O)OCC2CCN(C(=O)OC(C)(C)C)CC2)[C@H](c2cccc(Br)c2)C2=C(CC(C)(C)CC2=O)N1 | 21.7% (inactive) |
| COc1ccc(Cn2cc(Cn3c(=O)c(-c4nc5ccccc5[nH]4)cc4ccccc43)nn2)c(OC)c1OC | 23.9% (inactive) |
| Cc1ccc(NC2=CC(=O)C(=O)c3ccccc32)c(C)c1 | 27.9% (inactive) |
| CC/C(=C(\CC)c1ccc(OCC[N+](C)(C)C)cc1)c1ccc(OC)cc1 | 53% (inactive) |
| COc1ccc(/C=c2\sc3n(c2=O)NC2C(N=3)N(C)C(=O)N2C)cc1 (stereo not given) | 101% (inactive) |
| COc1ccccc1CNC(=O)C1c2ccccc2C(=O)N(CC(C)C)C1c1cccs1 (stereo not given) | 50.5% (inactive) |
| COc1ccc(S(=O)(=O)N(Cc2ccc3c(n2)C=CC(C)(C)O3)C2CCC2)cc1OC | 2.69% (active) |
| CCOc1ccccc1CN1CCc2nc3cc(C(C)(C)C)[nH]n3c(=O)c2C1 | 103% (inactive) |
| Cn1nc(C(C)(C)C)cc1NC(=O)Cc1ccc(/C=C2\C(=O)Nc3ccccc32)cc1 | 54.6% (inactive) |
| CC(=O)Nc1nc2c(s1)CCc1c-2cn(S(=O)(=O)c2ccccc2)c1-c1ccccc1 | 79.7% (inactive) |
| COc1ccc(OC)c(NC(=O)/C(C#N)=C/c2ccco2)c1 | 102% (inactive) |
| COc1cc(NC(=O)CCSc2nc3ccccc3c(=O)n2CCc2ccccn2)cc(OC)c1OC | 79.1% (inactive) |
| COc1ccccc1C(=O)O/N=C(\N)Cc1cccc2ccccc12 | 78.6% (inactive) |
| CCOC(=O)C1=C(C)N=c2s/c(=C\c3ccccc3O)c(=O)n2C1c1ccc(OC)c2ccccc12 (stereo not given) | 13.2% (inactive) |
| NCCCNc1nc2ccccc2c2c(=O)c3cc(F)ccc3sc12 | 2.1% (active) |
| CCN(CC)c1cc(C)c2cc(NC(=O)c3cccc(OC)c3)ccc2n1 | 74.8% (inactive) |
| Nc1n[nH]c2ccc([C@@H]3Nc4ccc5[nH]ncc5c4[C@H]4[C@H]5CCC(C5)[C@H]43)cc12 | 24.3% (inactive) |
| Cc1ccc(C)c(-c2csc(Nc3ccc(C)c(C)c3)n2)c1 | 54.5% (inactive) |
| COc1ccc(C2C3=C(COC3=O)N(CCO)c3cc4c(cc32)CCC4)cc1OC (stereo not given) | 26.7% (inactive) |
| Oc1c(C(Nc2ccccn2)c2cccc(Oc3ccccc3)c2)ccc2cccnc12 (stereo not given) | -85.2% (active) |

| Structure (SMILES) | growth |
| --- | --- |
| O=C(/C=C/c1ccccc1)c1ccc(Nc2nc(NCCO)nc(Nc3ccc(Cl)cc3)n2)cc1 | 89.1% (inactive) |
| COc1ccc(CCN2C(=O)CCSC2=S)cc1 | 63.7% (inactive) |
| O=c1[nH]nnc2c1ncn2C1OC(CO)C(O)C1O (stereo not given) | 95.9% (inactive) |
| COc1ccc(CSc2nnc(SCC(=O)Nc3ccc(Cl)cc3)s2)cc1 | 84.4% (inactive) |
| COc1cc2c(cc1OC)C(=O)C(CC1CCN(C(=O)Nc3ccc(C)cc3)CC1)C2 (stereo not given) | 106% (inactive) |
| CC[C@H](C)[C@@H](C(=O)OC)n1cc(CNC(=O)[C@@H](Cc2ccccc2)NC(=O)OCc2ccccc2)nn1 | 91.3% (inactive) |
| NC(=O)CSc1nc(-c2ccc(F)cc2)cc(-c2ccco2)n1 | 98.1% (inactive) |
| CCOC(=O)c1sc(-c2ccc(OS(=O)(=O)c3ccc(Br)s3)c(C=O)c2)nc1C | 3.64% (active) |
| COC(=O)[C@@H]1CCCN1C(=O)[C@H]1CCCN1C(=O)[C@@H](Cc1c[nH]c2ccccc12)NC(=S)Nc1cc(C(F)(F)F)cc(C(F)(F)F)c1 | 61.3% (inactive) |
| Cc1cc(Br)c(N)c(Br)c1 | 101% (inactive) |
| CN(C)c1ccc(/C=C/c2ccnc3c(O)cccc23)cc1 | 8.43% (active) |
| O=S1(=O)N(Cc2ccccc2)[C@@H](Cc2ccccc2)[C@H](O)[C@H](O)[C@H](Cc2ccccc2)N1Cc1ccccc1 | 7.06% (active) |
| Fc1ccc(Oc2ccc(Nc3ncnc4onc(-c5ccccc5)c34)cc2)cc1 | 95.5% (inactive) |
| COc1ccc(-c2cn[nH]c2-c2cc(OC)c(OC)c(OC)c2)cc1OCc1ccccc1 | 40.1% (inactive) |
| S=C1NC2(c3ccccc3)CCC(=S)N2c2ccccc21 (stereo not given) | 100% (inactive) |
| Clc1ncccc1Nc1ccc2nnc(-c3ccncc3)n2n1 | 99.3% (inactive) |
| O=C1c2cc(Br)ccc2Oc2cc([N+](=O)[O-])ccc2N1c1ccc(I)cc1F | 94.6% (inactive) |
| O=C(/C=C/c1ccc(C(F)(F)F)cc1)c1ccc(Nc2nc(NCCO)nc(Nc3ccc(Cl)cc3)n2)cc1 | 52.6% (inactive) |
| COc1ccc(/C=C2/SC(=O)N(CC(=O)N3CCN(c4cc5c(cc4F)c(=O)c(C(=O)O)cn5C4CC4)CC3)C2=O)cc1 | 93.9% (inactive) |
| O=C(Nc1ccccc1O)c1ccc(-c2ccc(Cl)cc2Cl)o1 | 94.3% (inactive) |
